The list is not random: actives were taken first. Their share in the collection is about 4.5%.
DAX1 inh-1 = blocks DAX1 repression of SF-1 activated StAR promoter | inhibition, % at 6.8 µM | HEK293T StAR-luciferase reporter, SF-1/DAX-1 repression relief | AID 652010 | 370,000 compounds, 1.1% hits;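 active means inhibition above the mean over all tested compounds plus 3 SD, cut at about 3.6% in these data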;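 further: 0% = DAX-1 cells with DMSO and 100% = cells lacking DAX-1 with DMSO; higher inhibition means more luminescence from relief of DAX-1 repression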
ssDAF12 agonist = activators of S. stercoralis DAF-12 nuclear receptor | HEK293 ssDAF-12/GRIP1 lit1-tk-luc reporter, luminescence; % of 3 µM dafachronic acid response | activation, % at 6.8 µM | 370,000 compounds, 1% hits | AID 652126;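 active means activation above the mean over all tested compounds plus 3 SD, cut at about 0.9% in these data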;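 further: 0% = DMSO-only wells and 100% = 3 µM delta7-dafachronic acid wells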
hcDAF12 agonist = activators of H. contortus DAF-12 nuclear receptor; AID 652067; 370,000 compounds, 1.4% hits; HEK293 hcDAF-12 lit1-tk-luc reporter, luminescence; 0% DMSO, 100% Δ7-dafachronic acid; activation, % at 6.8 µM;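 active means activation above the mean of all tested compounds plus 3 SD, cut at about 5.5% in these data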;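 further: 100% = response to 3 µM Δ7-dafachronic acid high control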
DAX1 inh-2 = inhibits human nuclear receptor DAX1; HEK293 Gal4-DAX1 luciferase reporter, luminescence; inhibition, % at 6.75 µM; 340,000 compounds, 0.99% hits; AID 504766;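 active means inhibition above the mean over all tested compounds plus 3 SD, cut at about 4.2% in these data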;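 further: 0% = DAX1-transfected cells with DMSO and 100% = empty-vector control cells with DMSO; inhibition shows as a rise in luminescence from relieved DAX1 repression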
Target sequence (P51843 207-470 limits assumed): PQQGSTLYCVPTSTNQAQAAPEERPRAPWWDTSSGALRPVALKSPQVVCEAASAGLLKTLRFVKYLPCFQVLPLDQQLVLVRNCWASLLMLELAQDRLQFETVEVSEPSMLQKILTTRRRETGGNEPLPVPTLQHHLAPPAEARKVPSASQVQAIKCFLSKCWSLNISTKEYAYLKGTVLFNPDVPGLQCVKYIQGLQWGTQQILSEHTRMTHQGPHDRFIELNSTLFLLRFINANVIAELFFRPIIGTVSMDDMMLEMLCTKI
GAA850 FXN act = frataxin GAA850 promoter activation; HEK293 lucGAA850 FXN promoter luciferase reporter, 24 h; percent of 10 µM SAHA response; activation, % at 6 µM; 360,000 compounds, 0.56% hits;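 active means activation above the average of all compounds screened plus 3 SD, cutoff fixed separately per campaign, cut at about 7.5% in these data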;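 further: 0% = DMSO wells and 100% = 10 µM SAHA wells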
hgDAF-12 ag = agonists of H. glycines DAF-12 nuclear receptor. activation, % at 6.8 µM. 370,000 compounds, 1.8% hits. HEK293 GAL4-hgDAF12 UAS-luciferase reporter, agonist luminescence; normalized to butyrate control;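 active means activation above a cutoff set at the mean of all screened compounds plus 3 SD, cut at about 10% in these data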;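 further: 0% = DMSO wells and 100% = sodium butyrate wells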
DAX1 inh confirm = confirmation of human DAX1 (NR0B1) inhibitors. HEK293T StAR-promoter luciferase reporter, SF-1/DAX-1 repression. shares compounds with DAX1 inh-1. 2,400 compounds, 87% hits. inhibition, % at 6.8 µM;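 active means inhibition above the average of every tested compound plus 3 SD, cut at about 3.8% in these data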;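 further: 0% = DAX-1 cells with DMSO and 100% = no DAX-1 control cells with DMSO; active compounds raise luminescence by relieving repression of the StAR reporter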
Target sequence (P51843 whole entry, looked up): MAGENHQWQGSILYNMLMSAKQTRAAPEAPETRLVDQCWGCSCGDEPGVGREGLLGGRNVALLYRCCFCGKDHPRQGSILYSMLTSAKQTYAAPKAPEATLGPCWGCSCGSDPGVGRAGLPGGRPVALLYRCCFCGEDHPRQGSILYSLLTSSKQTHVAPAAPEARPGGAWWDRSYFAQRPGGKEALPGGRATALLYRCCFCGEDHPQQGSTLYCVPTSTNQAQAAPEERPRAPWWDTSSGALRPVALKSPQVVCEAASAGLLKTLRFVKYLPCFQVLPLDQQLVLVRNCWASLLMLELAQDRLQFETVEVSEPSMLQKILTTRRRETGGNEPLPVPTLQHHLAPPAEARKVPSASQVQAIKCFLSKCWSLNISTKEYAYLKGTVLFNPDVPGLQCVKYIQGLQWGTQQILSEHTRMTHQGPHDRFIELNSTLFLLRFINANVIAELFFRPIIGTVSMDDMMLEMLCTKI
SF1 mutant ctr = counter-screen for DAX1 inhibitors: nonselective inhibitors with SF-1 AF2 mutant; shares compounds with DAX1 inh-1; HEK293 StAR-luciferase, luminescence; inhibition, % at 6.8 µM; 2,400 compounds, 78% hits; AID 652136;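 active means inhibition above the mean of all tested compounds plus 3 SD, cut at about 3% in these data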;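 further: 0% = DAX-1 transfected cells with DMSO and 100% = cells without DAX-1 with DMSO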
* hit, by the source's call.

What do the screens show for `Cc1occc1C(=O)Nc1sccc1C(N)=O`?
DAX1 inh-1: 1.6; ssDAF12 agonist: -1.1; hcDAF12 agonist: -0.7; DAX1 inh-2: 0.9; GAA850 FXN act: 4.3; hgDAF-12 ag: 4.7

What do the screens show for `CCOc1ccc(C(=O)COC(=O)c2nc3nccc(C)n3n2)cc1`?
DAX1 inh-1: 4.9*; ssDAF12 agonist: -1.4; hcDAF12 agonist: 1.2; DAX1 inh-2: -0.3; GAA850 FXN act: 0.4; hgDAF-12 ag: 0.4; DAX1 inh confirm: 2.9; SF1 mutant ctr: 1.7

Results for CCN1CCN(c2ccc(S(=O)(=O)N3CCCCC3)cc2NC(=O)/C=C/c2ccc(Cl)cc2)CC1 ?
DAX1 inh-1: 4.8*; ssDAF12 agonist: -1.0; hcDAF12 agonist: -0.9; DAX1 inh-2: -0.3; GAA850 FXN act: -2.0; hgDAF-12 ag: 0.2; DAX1 inh confirm: 1.5; SF1 mutant ctr: -0.2

Results for COc1cc(C(=O)N/N=C(\C)c2ccc(NC(=O)Cc3ccccc3)cc2)ccc1O ?
DAX1 inh-1: 6.9*; ssDAF12 agonist: 1.1*; hcDAF12 agonist: 4.3; DAX1 inh-2: 1.2; GAA850 FXN act: 6.8; hgDAF-12 ag: 7.6; DAX1 inh confirm: 6.2*; SF1 mutant ctr: 4.2*

Results for CC(C)n1nnnc1C1c2ccccc2C(=O)N1CCc1c[nH]c2ccccc12 (stereo not given) ?
DAX1 inh-1: 5.5*; ssDAF12 agonist: -0.7; hcDAF12 agonist: 2.5; hgDAF-12 ag: 5.4; DAX1 inh confirm: 2.6; SF1 mutant ctr: 2.3

Results for O=C1c2ccccc2C(c2nnnn2Cc2ccccc2)N1CCOc1ccccc1 (stereo not given) ?
DAX1 inh-1: 7.2*; ssDAF12 agonist: 0.3; hcDAF12 agonist: 8.2*; hgDAF-12 ag: 18.9*; DAX1 inh confirm: 6.5*; SF1 mutant ctr: 4.1*

Results for Cc1ccccc1-c1nc(CS(=O)(=O)CC(=O)NCc2ccco2)c(C)o1 ?
DAX1 inh-1: -0.6; ssDAF12 agonist: -0.9; hcDAF12 agonist: -3.6; DAX1 inh-2: 0.5; GAA850 FXN act: -0.4; hgDAF-12 ag: -0.5

What do the screens show for `CCC(CC)c1nnc(NC(=O)CCc2ccccc2OC)s1`?
DAX1 inh-1: -0.2; ssDAF12 agonist: -0.3; hcDAF12 agonist: -2.4; DAX1 inh-2: 1.4; GAA850 FXN act: 0.5; hgDAF-12 ag: -1.9

What do the screens show for `Cn1cnnc1SCC(=O)N/N=C/c1ccc(OCC(N)=O)cc1`?
DAX1 inh-1: 0.3; ssDAF12 agonist: -0.4; hcDAF12 agonist: -1.2; DAX1 inh-2: -0.2; GAA850 FXN act: 1.9; hgDAF-12 ag: -0.7

What do the screens show for `O=C(CN1CCN(c2ccccc2)CC1)Nc1ccccc1C(=O)NCCc1ccccc1`?
DAX1 inh-1: 4.7*; ssDAF12 agonist: 0.8; hcDAF12 agonist: 5.8*; DAX1 inh-2: 2.7; GAA850 FXN act: 1.5; hgDAF-12 ag: 6.8; DAX1 inh confirm: 6.7*; SF1 mutant ctr: 4.8*

What do the screens show for `COc1cc(/C=C/c2nc3ccccc3c(=O)[nH]2)ccc1OC(F)F`?
DAX1 inh-1: 0.9; ssDAF12 agonist: -0.8; hcDAF12 agonist: 1.9; DAX1 inh-2: 3.8; GAA850 FXN act: 3.4; hgDAF-12 ag: 5.8

How did COc1ccc(/C=N/Nc2ncccc2[N+](=O)[O-])c(OC)c1 do in these assays?
DAX1 inh-1: 5.0*; ssDAF12 agonist: -0.2; hcDAF12 agonist: 5.2; DAX1 inh-2: -3.8; GAA850 FXN act: 0.5; hgDAF-12 ag: 8.9; DAX1 inh confirm: 15.4*; SF1 mutant ctr: 8.9*

How did CCCN1CCN(CCCNC(=O)c2ccc3c(c2)NC(=O)c2ccccc2S3)CC1 do in these assays?
DAX1 inh-1: 6.1*; ssDAF12 agonist: -0.6; hcDAF12 agonist: 1.1; DAX1 inh-2: 1.0; GAA850 FXN act: 3.5; hgDAF-12 ag: 2.0; DAX1 inh confirm: 4.4*; SF1 mutant ctr: 1.1

How did CC(=O)Nc1ccc(N/C=C/C(=O)c2ccco2)cc1 do in these assays?
DAX1 inh-1: 0.5; ssDAF12 agonist: -1.2; hcDAF12 agonist: 0.3; DAX1 inh-2: 2.4; GAA850 FXN act: 4.4; hgDAF-12 ag: 4.3

How did Cc1ccccc1NC(=O)c1cccc(NC(=O)c2ccccc2C(=O)O)c1 do in these assays?
DAX1 inh-1: -0.1; ssDAF12 agonist: -1.4; hcDAF12 agonist: 1.9; DAX1 inh-2: -1.0; GAA850 FXN act: 0.6; hgDAF-12 ag: -0.3

Results for Cc1cccc2cc3ccccc3nc12 ?
DAX1 inh-1: -0.4; ssDAF12 agonist: -1.7; hcDAF12 agonist: 0.2; DAX1 inh-2: -0.2; GAA850 FXN act: 0.9; hgDAF-12 ag: 2.1

Results for N/C(CS(=O)(=O)c1ccccc1)=N\OC(=O)c1ccc(F)cc1 ?
DAX1 inh-1: 5.9*; ssDAF12 agonist: -0.2; hcDAF12 agonist: 0.9; DAX1 inh-2: 1.8; GAA850 FXN act: 1.2; hgDAF-12 ag: 6.1; DAX1 inh confirm: 3.8*; SF1 mutant ctr: 3.2*

How did COC(=O)[C@]12CCCCC=C1N(Cc1ccc(OC)cc1)C(=O)[C@@H]2CC(=O)N1CCC(c2ccccc2)CC1 do in these assays?
DAX1 inh-1: -1.2; ssDAF12 agonist: -1.0; hcDAF12 agonist: -3.4; hgDAF-12 ag: 2.2

What do the screens show for `O=C(NCc1cccnc1)c1ccc(NC(=O)c2ccco2)cc1`?
DAX1 inh-1: -0.1; ssDAF12 agonist: -0.9; hcDAF12 agonist: -0.1; DAX1 inh-2: 0.8; GAA850 FXN act: 2.0; hgDAF-12 ag: 1.5

Results for O=C(CC1CCCC1)N1CC[C@H]2[C@H](CCCN2Cc2cc(F)cc(F)c2)C1 ?
DAX1 inh-1: 0.4; ssDAF12 agonist: -1.2; hcDAF12 agonist: -0.8; hgDAF-12 ag: 0.2

What do the screens show for `Cc1ccccc1NC(=O)C[C@H]1CC[C@H]2[C@@H](COc3ccc(NC(=O)Nc4ccccc4)cc3C(=O)N2C)O1`?
DAX1 inh-1: 1.0; ssDAF12 agonist: -0.3; hcDAF12 agonist: 1.6; hgDAF-12 ag: -1.9

How did O=C(NNC1=C(C(=O)C(F)(F)F)CCC1)c1ccc(Cl)cc1 do in these assays?
DAX1 inh-1: 2.7; ssDAF12 agonist: -1.3; hcDAF12 agonist: 2.3; DAX1 inh-2: 0.7; GAA850 FXN act: 3.8; hgDAF-12 ag: 4.2

How did CC(C)C[C@@H]1Cc2[nH]c(=S)[nH]c(=O)c2[C@H](C)O1 do in these assays?
DAX1 inh-1: 5.8*; ssDAF12 agonist: -1.1; hcDAF12 agonist: -1.0; hgDAF-12 ag: 0.8; DAX1 inh confirm: 2.9; SF1 mutant ctr: 0.8

High-throughput results: PubChem, The Scripps Research Institute Molecular Screening Center
